Compounds with a hit are over-represented: about 3.8% of the library has one in this group of screens.
GDH-TPI inh – inhibits GDH-TPI coupling enzymes, artifact for Mtb FBA screen | GDH-TPI coupled enzyme counterscreen, NADH absorbance | inhibition, % at 4.8 µM | AID 588335 | 360,000 compounds, 1.2% hits; in the data active means inhibition above about 30%
Yp Topo-I inh – inhibitors of Yersinia pestis topoisomerase I; 360,000 compounds, 0.064% hits; Y. pestis Topo-I cleavage product accumulation, plate reader; activity, % at 10 µM; in the data active means activity above about 50%, passing the limit was not always enough
Mtb hypoxia inh – inhibitors of hypoxia-regulated fluorescent reporter in Mycobacterium tuberculosis; M. tuberculosis hypoxia-regulated fluorescent reporter, fluorescence; 300,000 compounds, 0.1% hits; fluorescence inhibition, % (test concentration not listed); in the data active means fluorescence inhibition mostly above about 23%, no sharp cut-off; inactive means mostly below about 17%
PrP UTR inh – suppresses PrP 5' UTR mRNA reporter expression. cell-based PrP 5' UTR mRNA reporter, plate reader. inhibition, % (test concentration not listed). 340,000 compounds, 0.35% hits. AID 488862; in the data active means inhibition above about 52%
PrPC surface inh – inhibitors of human cell surface prion protein PrPC; P04156; TR-FRET read-out; inhibition, % at 13.8 µM; 370,000 compounds, 0.43% hits; in the data active means inhibition above about 24%
Mtb FBA inh – Mtb fructose-bisphosphate aldolase inhibition | AID 588726 | P9WQA3 | purified M. tuberculosis FBA, fluorescence read-out | 360,000 compounds, 2.3% hits | inhibition, % at 1 µM; in the data active means inhibition above about 27%
Target sequence (P9WQA3 whole entry, looked up): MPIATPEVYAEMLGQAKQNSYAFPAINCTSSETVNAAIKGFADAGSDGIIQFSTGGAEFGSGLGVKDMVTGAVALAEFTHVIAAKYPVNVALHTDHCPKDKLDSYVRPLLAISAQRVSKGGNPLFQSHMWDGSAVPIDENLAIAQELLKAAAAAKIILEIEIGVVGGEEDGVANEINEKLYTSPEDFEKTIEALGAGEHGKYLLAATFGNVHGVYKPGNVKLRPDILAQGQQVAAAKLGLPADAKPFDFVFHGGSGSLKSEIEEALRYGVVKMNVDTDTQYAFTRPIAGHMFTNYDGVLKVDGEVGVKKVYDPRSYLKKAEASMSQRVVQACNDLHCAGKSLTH
Numbers stand for hits; n = inactive; u = inconclusive; x = no result given; + = active, no number.

SMILES | GDH-TPI inh | Yp Topo-I inh | Mtb hypoxia inh | PrP UTR inh | PrPC surface inh | Mtb FBA inh
O=C(O)c1ccc(N/N=C/c2cc3cc4c(cc3nc2Cl)OCCO4)cc1 | 39 | n | x | n | n | n
COc1cc2c(cc1OC)-c1cc(Nc3ccc(C)cc3)nc(=O)n1CC2 | n | n | n | n | n | n
COC(=O)Cn1c(=NC(=O)c2ccc(OC)cc2)sc2cc(OC)ccc21 | 36.1 | n | n | n | n | n
CC(=O)Oc1ccc2c(=O)c(/C=N/c3cc(=O)[nH]c(=S)[nH]3)coc2c1 | 54 | n | x | n | n | n
Nc1ccc(-c2cnc(-c3ccc(N)cc3)nc2)cc1 | 67 | n | n | n | n | n
CC1=NOC2(C1)C(=NO)CCCC2=NO (stereo not drawn) | x | x | n | x | x | x
CCc1cccc2c(/C=N/NC(=O)c3cccc(S(=O)(=O)Nc4ccccc4Cl)c3)c[nH]c12 | 37 | n | x | n | n | n
C/C(=C1/SC(N2CCCC2)=NC1=O)c1ccc(Br)cc1 | n | n | 75.7 | n | n | n
COc1cc(Cn2c3ccc(NC(=O)NCCc4ccccc4)cc3c(=O)n2C)ccc1F | n | n | x | x | n | 145
O=C(CC1CC=CCC(Cc2ccc(F)cc2)C(=O)OCC2CCCN2C1=O)NCCO (stereo not drawn) | x | x | n | x | x | x
N/C(=N\N=C/c1ccc(-c2ccc(O)c(C(=O)O)c2)o1)N[N+](=O)[O-] | 58 | n | x | n | n | n
COc1cc(OC)cc(-c2c(-c3cccs3)c3cc(-c4ccc(SC)cc4)ccc3n2C)c1 | n | n | n | n | n | n
CCOc1ccc(C(=O)Nc2cccc(-c3cc4ccccc4oc3=O)c2)cc1[N+](=O)[O-] | 32 | n | x | n | n | n
CCOC(=O)CCc1c(C)c2ccc(OC3CCCCC3=O)c(C)c2oc1=O (stereo not drawn) | n | n | n | n | n | n
Cc1ccccc1NC(=O)c1sc2nc(N3CCOCC3)c3c(c2c1N)CCCC3 | n | n | n | n | n | n
COC(=O)C1=C(SC)N(c2ccc(OC)cc2)C(c2ccccc2)CC1=O (stereo not drawn) | 33.3 | n | n | n | n | n
NS(=O)(=O)c1cccc(NC(=O)COC(=O)c2ccc(S(=O)(=O)N3CCOCC3)cc2)c1 | n | n | 12.3 | n | n | n
COc1ccccc1-c1c(C)oc2c(CN3CCN(CCO)CC3)c(O)ccc2c1=O | n | n | n | n | n | 176
C[C@@]12C(=O)N(c3ccccc3)C(=O)N1C1c3ccccc3OCC1C2c1ccccc1 (stereo partly drawn) | x | x | n | x | x | x
CC(=O)c1ccc(NC(=O)CSc2nc(C3CC3)nc3ccccc23)cc1 | n | n | n | n | n | n
CC(=O)c1nn(-c2ccccc2)cc1C(=O)c1ccc(C)cc1 | n | n | n | x | n | n
O=C(CNC(=O)c1ccco1)N/N=C/c1ccc(O)cc1O | n | n | x | n | n | n
COc1cc2c(cc1Cl)C(=CCCN(C)C)c1ccccc1S2 | x | x | n | x | x | x
CC(=O)OCCNc1cc(N2CCN(C)CC2)c2noc3c2c1C(=O)c1ccccc1-3 | n | n | 54 | n | n | n
CCOC(=O)N1CCN(S(=O)(=O)c2ccc(C(=O)NNc3nc4c(C)cccc4s3)cc2)CC1 | n | n | n | n | n | n
SMILES | GDH-TPI inh | Yp Topo-I inh | Mtb hypoxia inh | PrP UTR inh | PrPC surface inh | Mtb FBA inh
COC(=O)c1sc(NC(=O)c2ccc([N+](=O)[O-])o2)c(C#N)c1C | 32 | n | x | n | n | n
CC1(C)SC2C(NC(=O)COc3ccccc3)C(=O)N2C1C(=O)OCc1ccccc1 (stereo not drawn) | x | x | n | x | x | x
Cc1[nH]c2ccc(Br)cc2c(=O)c1CN1CCOCC1 | n | n | x | n | n | n
C=CCNc1nc(N)c(C(=C(C#N)C#N)c2ccc(Br)cc2)s1 | n | u | n | n | n | 126
CC1(C)CC(=O)C2=C(C1)NC(Nc1nc3ccccc3o1)=NC2c1ccccn1 (stereo not drawn) | 44 | n | n | n | n | n
CC(C)(C)OC(=O)CC[C@@H](C(=O)NCCCCCCCCCCC(=O)N1CCN(C(=O)OC(C)(C)C)CC1)n1cc(CCCCCNC(=O)OC(C)(C)C)nn1 | n | u | x | n | n | n
CC1CCCCC1NC(=O)NC(=O)COC(=O)c1nccnc1N (stereo not drawn) | n | n | n | n | n | 118
COc1ccc(-c2nc(=S)c3c(n2CCN2CCOCC2)CC(C)(C)OC3)cc1 | 37.7 | n | x | n | n | n
Cc1c(C(=O)Nc2nnc(C3CC3)s2)oc2ccccc12 | n | n | n | n | n | n
O=C(Cc1c(F)cccc1Cl)c1ccc(O)cc1O | 34 | n | n | n | n | n
CC(=NNC(=S)NC(C)C)c1ccc2c(c1)OCCO2 | x | x | n | x | x | x
